Measurements taken from PubChem BioAssay.
Values joined by “and” are separate entries in the source; they are usually repeats but may differ in a detail not shown here. Equal values may be shown once. Some structures have more than one record in an assay (separate samples or runs), and their calls can disagree. Active and inactive are the calls of the source.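 How the source made its calls, unless noted: active means inhibition at or above 50% relative to wild type and mutant plate controls; inactive means inhibition below 50%.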

Columns and labels:
[1] = inhibitors of TNFa-induced NFkB p65 translocation, primary screen, imaging, HUVEC, MLSMR starter and 10KST1 sets (AID 438;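 active means inhibition above 20% together with a positive visual image hit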;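 further: compound added about 3h40 before a 20 min TNFalpha stimulation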;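 on inhibition: signal is the nuclear over cytoplasmic p65 intensity ratio per well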); details: HUVEC TNFa-induced p65 nuclear translocation; cell count: measured here: nuclei count (cytotoxicity indicator), at 2.08 µM unless noted; inhibition: at 2 µM, stronger effect = higher value unless noted
[2] = reduction of polyQ htt aggregates in cells – imaging, exon1htt(103Q)mCFP cells, high-content imaging, primary screen (AID 483;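 active means visual image review flags a hit and inhibition of aggregation exceeds 20%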;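 further: compound exposure lasted 3 days before fixation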;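 on nuclei count: percent of the per-plate median nuclei count of sample wells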); details: exon1htt(103Q)mCFP cell line, aggregate imaging, at 2 µM; inhibition of aggregation: stronger effect = higher value; nuclei count: measured here: cell count, toxicity
[3] = endothelial E-selectin expression blockers – imaging, HUVEC, immunofluorescence, MLSMR starter and 10KST1 sets, primary screen (AID 487;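 active means visually confirmed hit in the image check and inhibition above 20%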;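 on inhibition: signal is fraction of cell area covered by stained E-selectin grains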;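 on nuclei count: 100% = median nuclei count of all wells on the same plate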); details: HUVEC TNFalpha-induced E-selectin immunofluorescence imaging, at 2 µM; inhibition: stronger effect = higher value; nuclei count: measured here: cell number, toxicity
[4] = Primary imaging screen for DUSP6 inhibitors that restore phospho-Erk in transfected HeLa cells, chemical complementation (AID 609;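 active means compounds giving at least 50% inhibition in the cell-based MKP-3 phosphatase rescue imaging test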;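 on inhibition: phospho-Erk level distribution per well compared with pooled transfected vehicle control wells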); details: HeLa MKP-3 transfected, phospho-Erk imaging KS statistic, at 10 µM
[5] = target: Dual specificity protein phosphatase 6 (Homo sapiens) (UniProt Q16828); assay: as above; details: HeLa MKP-3 transfected, phospho-Erk imaging KS statistic, at 10 µM, stronger effect = higher value
Sequence of Dual specificity protein phosphatase 6 (Homo sapiens) (Q16828 whole entry, looked up): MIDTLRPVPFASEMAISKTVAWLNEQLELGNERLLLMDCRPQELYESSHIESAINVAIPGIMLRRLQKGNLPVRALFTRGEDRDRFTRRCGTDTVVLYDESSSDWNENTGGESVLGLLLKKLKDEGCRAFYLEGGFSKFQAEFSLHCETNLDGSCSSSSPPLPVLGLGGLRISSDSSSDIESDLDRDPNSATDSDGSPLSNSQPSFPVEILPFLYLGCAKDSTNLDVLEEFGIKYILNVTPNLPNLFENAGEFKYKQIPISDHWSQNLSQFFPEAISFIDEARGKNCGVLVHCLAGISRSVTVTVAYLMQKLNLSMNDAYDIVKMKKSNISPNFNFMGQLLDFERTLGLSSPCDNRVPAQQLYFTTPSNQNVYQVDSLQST

[6] = target: Voltage-gated potassium channel subunit beta-2 (Rattus norvegicus) (UniProt P62483); assay: inhibitors of rat Kvbeta2 reductase activity – biochemical, NADPH fluorescence, primary screen (AID 622;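 active means fluorescence slope higher than the sample average by over 3 SD, cut at about -0.22 in these data, passing the limit was not always enough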;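 further: slope of raw intensity against log time taken from 70 to 1610 s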); details: recombinant KvBeta, 4-cyanobenzaldehyde reduction, at 10 µM, stronger effect = higher value
Sequence of Voltage-gated potassium channel subunit beta-2 (Rattus norvegicus) (P62483 whole entry, looked up): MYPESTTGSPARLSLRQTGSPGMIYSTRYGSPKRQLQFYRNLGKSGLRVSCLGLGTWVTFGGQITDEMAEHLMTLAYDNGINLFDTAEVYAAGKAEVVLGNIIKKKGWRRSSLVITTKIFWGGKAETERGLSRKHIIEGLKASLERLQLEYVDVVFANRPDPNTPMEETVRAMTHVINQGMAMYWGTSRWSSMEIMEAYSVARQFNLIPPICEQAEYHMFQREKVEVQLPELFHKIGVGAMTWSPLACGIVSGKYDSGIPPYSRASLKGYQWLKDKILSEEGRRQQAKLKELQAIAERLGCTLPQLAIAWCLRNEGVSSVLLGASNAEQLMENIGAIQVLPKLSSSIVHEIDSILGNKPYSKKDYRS

[7] = target: Voltage-gated potassium channel subunit beta-2 (Rattus norvegicus) (UniProt P62483); assay: enhancers of rat Kvbeta2 NADPH turnover – biochemical, NADPH fluorescence, primary screen (AID 623;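 active means NADPH fluorescence slope more negative than the mean of all samples by about 3 SD, 99.7% confidence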;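 further: fluorescence intensity change per second fitted from 20 to 320 s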); details: Recombinant KvBeta, NADPH fluorescence decrease slope, 10 min; at 10 µM; stronger effect = lower value
[8] = target: Alpha-2C adrenergic receptor (Homo sapiens) (UniProt P18825); assay: compounds altering alpha2C-coupled GIRK flux – cell-based, HEK293 alpha2C/GIRK1/2, thallium flux, primary screen (AID 624;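 active means fluorescence slope after compound addition differing from the mean of all screened samples at 99.7% confidence, in either direction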;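 further: slope of fluorescence ratio to pre-addition baseline per second over 15 to 24 s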); details: thallium flux BTC fluorescence, at 10 µM, actives lie on both sides
Sequence of Alpha-2C adrenergic receptor (Homo sapiens) (P18825 whole entry, looked up): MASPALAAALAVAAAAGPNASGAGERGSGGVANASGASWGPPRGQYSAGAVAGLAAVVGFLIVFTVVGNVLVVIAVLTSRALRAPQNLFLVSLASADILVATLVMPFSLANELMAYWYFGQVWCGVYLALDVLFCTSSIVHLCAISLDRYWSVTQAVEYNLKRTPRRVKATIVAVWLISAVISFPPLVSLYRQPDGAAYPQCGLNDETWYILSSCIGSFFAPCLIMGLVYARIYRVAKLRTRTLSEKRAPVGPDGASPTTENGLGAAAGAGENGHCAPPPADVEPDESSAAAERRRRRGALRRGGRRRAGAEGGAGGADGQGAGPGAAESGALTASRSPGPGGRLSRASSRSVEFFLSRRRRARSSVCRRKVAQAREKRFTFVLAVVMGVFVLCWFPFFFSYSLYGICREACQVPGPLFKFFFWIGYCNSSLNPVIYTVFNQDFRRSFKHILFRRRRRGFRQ

[9] = inhibitors of larval lipid processing in zebrafish, primary screen, whole organism, PED6 fluorescence, gall bladder and intestine (AID 686;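 active means a full or partial loss of lipid-probe fluorescence in the fish gall bladder, intestine or both, judged by eye; inactive means no fluorescence loss, or compound toxic to the fish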;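 further: larvae 5 to 7 days old with five fish per well; signal comes from phospholipase A2 cleavage of quenched PED6 carried via bile; overnight exposure to compound and PED6 before scoring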); details: Zebrafish larvae PED6 lipid processing, fluorescence scoring
[10] = loss of swimming-algae plug formation – whole organism, Chlamydomonas reinhardtii, WT vs cilia-less mutant, absorbance, 96-well, primary screen (AID 463189); details: Chlamydomonas reinhardtii gravitaxis, OD600 absorbance, 2 days; at 10 µM; stronger effect = higher value;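 further: 0% = wild type cc124 cells in DMSO and 100% = ciliumless bld1 mutant cells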
[11] = blockers of RIG-like receptor reporter activation – cell-based, Sendai virus stimulus, luciferase, 10K MLSCN set, TLR/RLR signaling modifier project, primary screen (AID 602276;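 active means inhibition at or above 50% at 10 µM; inactive means inhibition below 50%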;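 further: firefly luciferase from ISG56 promoter only with Renilla not read in this screen; 0% = Sendai virus plus DMSO and 100% = medium plus DMSO without virus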); details: HEK293 RL24 IRF3 luciferase reporter, at 10 µM, stronger effect = higher value
[12] = TLR3 IRF3 reporter activation blockers – cell-based, poly I:C stimulus, luciferase, 10K MLSCN set, primary screen (AID 602277;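 active means inhibition of the reporter signal at or above 50%; inactive means inhibition below 50%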); details: HEK293-TLR3 RL24 IRF3 luciferase reporter, at 10 µM, stronger effect = higher value
[13] = target: Muscarinic acetylcholine receptor M4 (Homo sapiens) (UniProt P08173); assay: M4-linked GIRK flux change, two-sided – cell-based, HEK293 M4/GIRK, thallium flux, BTC-AM, M4 allosteric agonist project, primary screen (AID 625;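 active means fluorescence slope after compound addition differing from the mean of all tested samples at 99.7% confidence, mostly higher but some lower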;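 further: thallium influx through GIRK channels coupled to M4 in HEK293 cells with BTC-AM dye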); details: at 10 µM, actives lie on both sides
Sequence of Muscarinic acetylcholine receptor M4 (Homo sapiens) (P08173 whole entry, looked up): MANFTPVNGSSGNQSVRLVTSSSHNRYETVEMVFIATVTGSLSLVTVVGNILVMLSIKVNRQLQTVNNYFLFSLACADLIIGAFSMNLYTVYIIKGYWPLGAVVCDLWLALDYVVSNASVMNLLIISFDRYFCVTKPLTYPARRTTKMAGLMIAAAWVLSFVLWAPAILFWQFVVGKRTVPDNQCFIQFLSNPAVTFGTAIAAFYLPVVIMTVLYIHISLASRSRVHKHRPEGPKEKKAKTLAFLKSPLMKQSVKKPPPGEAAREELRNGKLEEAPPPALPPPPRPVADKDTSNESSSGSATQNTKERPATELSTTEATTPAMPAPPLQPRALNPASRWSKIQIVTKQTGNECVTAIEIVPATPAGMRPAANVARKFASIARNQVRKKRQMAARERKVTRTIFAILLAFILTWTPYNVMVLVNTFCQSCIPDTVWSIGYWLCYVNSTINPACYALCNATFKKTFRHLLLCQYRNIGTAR

[14] = measured here: cell density z-score
[15] = measured here: nuclear c-Myc green intensity z-score
[16] = measured here: nuclear pErk red intensity z-score, stronger effect = higher value

Compound: COC1=CC(=O)OC(/C=C/c2ccccc2)C1 (stereo unspecified)
- cell count [1]: 562
- inhibition [1]: 0.9% (inactive)
- inhibition of aggregation [2]: 17.4% (inactive)
- nuclei count [2]: 92%
- inhibition [3]: 1.6% (inactive)
- nuclei count [3]: 112%
- z-score [4, 14]: 1.47
- z-score [4, 15]: -1.75
- z-score [4, 16]: -1.36
- inhibition [5]: 25.7% (inactive)
- fluorescence slope [6]: -0.448 (inactive)
- NADPH fluorescence slope [7]: -5.6e-05 (inactive)
- slope [8]: 0.00584 (inactive)
- outcome [9]: inactive
- inhibition [10]: -16.3% (inactive)
- inhibition [11]: 0.4% (inactive)
- inhibition [12]: -0.629% (inactive)

Compound: C[C@H]1OC[C@@H](C[N+](C)(C)C)O1
- cell count [1]: 534
- inhibition [1]: -2.2% (inactive)
- inhibition of aggregation [2]: 21% (inactive)
- nuclei count [2]: 93.2%
- inhibition [3]: -83.7% (inactive)
- nuclei count [3]: 112%
- z-score [4, 14]: 0.485
- z-score [4, 15]: 0.998
- z-score [4, 16]: -0.857
- inhibition [5]: 16.8% (inactive)
- fluorescence slope [6]: -0.458 (inactive)
- NADPH fluorescence slope [7]: -5.9e-05 (inactive)
- slope [8]: 0.0176 (active)
- outcome [9]: inactive
- inhibition [10]: -2.33% (inactive) and 9.97% (inactive)
- inhibition [11]: 1.89% (inactive)
- inhibition [12]: 50.9% (active)

Compound: CCCCSP1(=S)NCCCO1 (stereo unspecified)
- cell count [1]: 490
- inhibition [1]: -12.8% (inactive)
- inhibition [3]: -2.8% (inactive)
- nuclei count [3]: 116%
- z-score [4, 14]: 0.851
- z-score [4, 15]: -1.48
- z-score [4, 16]: -1.55
- inhibition [5]: 9.39% (inactive)
- fluorescence slope [6]: -0.465 (inactive)
- NADPH fluorescence slope [7]: -0.000374 (inactive)
- slope [8]: 0.00445 (inactive)
- outcome [9]: inactive
- inhibition [10]: 18.8% (inactive)

Compound: c1ccc2c(c1)[nH]c1cnccc12
- cell count [1]: 584
- inhibition [1]: -5.4% (inactive)
- inhibition of aggregation [2]: -8.3% (inactive)
- nuclei count [2]: 86.9%
- inhibition [3]: -52.4% (inactive)
- nuclei count [3]: 113%
- z-score [4, 14]: 0.863
- z-score [4, 15]: -0.369
- z-score [4, 16]: 0.512
- inhibition [5]: -10.4% (inactive)
- fluorescence slope [6]: -0.166 (active)
- NADPH fluorescence slope [7]: 2.2e-05 (inactive)
- slope [8]: 0.00469 (inactive)
- outcome [9]: inactive
- inhibition [10]: 6.75% (inactive)
- inhibition [11]: 2.27% (inactive)
- inhibition [12]: 16.3% (inactive)

Compound: OCCOCC#CCN1CCOCC1
- cell count [1]: 582
- inhibition [1]: 8.1% (inactive)
- inhibition of aggregation [2]: -15.3% (inactive)
- nuclei count [2]: 100%
- inhibition [3]: -167% (inactive)
- nuclei count [3]: 137%
- z-score [4, 14]: -0.584
- z-score [4, 15]: 1.05
- z-score [4, 16]: 0.188
- inhibition [5]: 17.8% (inactive)
- fluorescence slope [6]: -0.497 (inactive)
- NADPH fluorescence slope [7]: -5.8e-05 (inactive)
- fluorescence slope [13]: 0.006 (inactive)
- outcome [9]: inactive
- inhibition [10]: -6.14% (inactive)
- inhibition [11]: 19.2% (inactive)
- inhibition [12]: 20.5% (inactive)

Compound: NCCc1ccc(O)cc1
- cell count [1]: 431
- inhibition [1]: 6% (inactive)
- inhibition of aggregation [2]: 11.4% (inactive)
- nuclei count [2]: 95.7%
- inhibition [3]: 22.3% (inactive)
- nuclei count [3]: 92.7%
- fluorescence slope [6]: -0.573 (inactive)
- NADPH fluorescence slope [7]: -7e-05 (inactive)
- fluorescence slope [13]: 0.00467 (inactive)
- inhibition [10]: 7.08% (inactive)
- inhibition [11]: 12.8% (inactive)
- inhibition [12]: 19% (inactive)

Compound: CN(C)[C@@H]1C(=O)C(C(N)=O)=C(O)[C@@]2(O)C(=O)C3=C(O)c4c(O)ccc(Cl)c4[C@@](C)(O)C3C[C@@H]12 (stereo partly specified)
- cell count [1]: 634
- inhibition [1]: -1.6% (inactive)
- inhibition of aggregation [2]: 76.3% (active)
- nuclei count [2]: 102%
- inhibition [3]: -43.7% (inactive)
- nuclei count [3]: 123%
- z-score [4, 14]: -1.02
- z-score [4, 15]: 0.954
- z-score [4, 16]: -0.997
- inhibition [5]: 21.2% (inactive)
- fluorescence slope [6]: -0.468 (inactive)
- NADPH fluorescence slope [7]: -6.5e-07 (inactive)
- slope [8]: 0.00588 (inactive)
- outcome [9]: inactive
- inhibition [10]: 51.9% (active)
- inhibition [11]: 23% (inactive)
- inhibition [12]: 44.9% (inactive)

Compound: CC(=O)[C@@]1(O)CC[C@H]2[C@@H]3CC=C4C[C@@H](O)CC[C@]4(C)[C@H]3CC[C@@]21C
- cell count [1]: 618
- inhibition [1]: -10.4% (inactive)
- inhibition of aggregation [2]: 4% (inactive)
- nuclei count [2]: 99.3%
- inhibition [3]: -57.3% (inactive)
- nuclei count [3]: 129%
- z-score [4, 14]: -0.0512
- z-score [4, 15]: -0.687
- z-score [4, 16]: -0.36
- inhibition [5]: 7.39% (inactive)
- fluorescence slope [6]: -0.451 (inactive)
- NADPH fluorescence slope [7]: -5.3e-05 (inactive)
- slope [8]: 0.00537 (inactive)
- outcome [9]: inactive
- inhibition [10]: -4.89% (inactive)
- inhibition [11]: 9% (inactive)
- inhibition [12]: 26.8% (inactive)

Compound: CN1C[C@H](CNC(=O)OCc2ccccc2)C[C@@H]2c3cccc4c3c(cn4C)C[C@H]21
- cell count [1]: 603
- inhibition [1]: 2.7% (inactive)
- inhibition of aggregation [2]: -59.5% (inactive)
- nuclei count [2]: 111%
- inhibition [3]: -32.3% (inactive)
- nuclei count [3]: 110%
- z-score [4, 14]: -0.59
- z-score [4, 15]: -0.701
- z-score [4, 16]: 1.38
- inhibition [5]: 1.38% (inactive)
- fluorescence slope [6]: -0.508 (inactive)
- NADPH fluorescence slope [7]: -3.6e-06 (inactive)
- slope [8]: 0.0041 (inactive)
- outcome [9]: inactive
- inhibition [10]: 0.679% (inactive) and 168% (active)
- inhibition [11]: 1.55% (inactive)
- inhibition [12]: 23.4% (inactive)

Compound: Clc1ccc(CSC(Cn2ccnc2)c2ccc(Cl)cc2Cl)cc1 (stereo unspecified)
- cell count [1]: 639
- inhibition [1]: 3.8% [at 2 µM, stronger effect = higher value, 0% TNFa-plus-vehicle, 100% no-TNFa wells] (inactive)
- inhibition of aggregation [2]: -3.9% (inactive)
- nuclei count [2]: 108%
- inhibition [3]: -57.9% (inactive)
- nuclei count [3]: 120%
- z-score ([4]; measured here: cell density z-score, cells stimulated with TPA for 15 min): 0.528
- z-score ([4]; measured here: nuclear c-Myc green intensity z-score, cells stimulated with TPA for 15 min): 0.633
- z-score ([4]; measured here: nuclear pErk red intensity z-score, stronger effect = higher value, cells stimulated with TPA for 15 min): 0.478
- inhibition [5]: 10.2% [cells stimulated with TPA for 15 min] (inactive)
- fluorescence slope [6]: -0.531 (inactive)
- NADPH fluorescence slope [7]: -3.2e-05 (inactive)
- slope [8]: 0.0071 (inactive)
- outcome [9]: inactive; toxic [screened at 20 µM (by protocol)]
- inhibition [10]: 31.3% (inactive)
- inhibition [11]: 13.2% (inactive)
- inhibition [12]: 7.53% (inactive)
